Data on 25 compounds can be found in PubChem BioAssay (Tox21).

The target of experiment [1] is Peroxisome proliferator-activated receptor delta (Homo sapiens) (UniProt Q03181). Kind of experiment: qHTS assay to identify small molecule agonists of the peroxisome proliferator-activated receptor delta (PPARd) signaling pathway (AID 743212; calls by dose curve). The method in brief:
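HEK293H UAS-bla reporter cells, human PPARd system; compounds delivered in DMSO after 5 h plating, then at 37 C. Beta-lactamase FRET read, 2 h RT substrate step.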
On the technique in general: In qHTS, concentration-response curves come from the screen itself.

Experiment [2] is described as follows: qHTS assay to identify small molecule antagonists of the peroxisome proliferator-activated receptor delta (PPARd) signaling pathway - cell viability counter screen (AID 743213). Also: nearly all actives have a fitted effect of over 50% in size. Also: potency is read from the fitted curve at half-maximal effect. The method in brief: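 CellTiter-Glo was added to PPARd-bla HEK293H wells following 17 h compound treatment in the presence of 300 nM L165041. Luminescence was recorded after 30 min at room temperature.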

The target in experiment [3] is Peroxisome proliferator-activated receptor delta (Homo sapiens) (UniProt Q03181). Kind of experiment: qHTS assay to identify small molecule antagonists of the peroxisome proliferator-activated receptor delta (PPARd) signaling pathway (AID 743215; active = well fitted inhibition curve with a large enough effect in the signal ratio in the repeat runs, not every such curve was filed as active; the % refers to the signal ratio;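 also: cells stimulated with agonist L165041 at 300 nM final during compound exposure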; also: potency is read from the fitted curve at half-maximal effect). In outline:
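Antagonist-mode beta-lactamase reporter screen: HEK293H cells with UAS-bla under PPARd control, stimulated by 300 nM L165041 (final) alongside test compound for 17 h at 37 C, then FRET fluorescence after 2 h substrate incubation.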

The target of experiment [4] is Bile acid receptor (Homo sapiens) (UniProt Q96RI1). Kind of experiment: qHTS assay to identify small molecule antagonists of the farnesoid-X-receptor (FXR) signaling pathway (AID 743217; active = well fitted inhibition curve with a large enough effect in the signal ratio in the repeat runs, not every such curve was filed as active; the % refers to the signal ratio). In outline:
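Beta-lactamase reporter under UAS control in HEK 293T cells; compound exposure 16 h at 37 °C in the presence of chenodeoxycholic acid (50 uM final); signal from B/G FRET substrate after 2 h at room temperature.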

A short description of experiment [5]: qHTS assay to identify small molecule agonists of the farnesoid-X-receptor (FXR) signaling pathway - cell viability counter screen (AID 743218). Also: nearly all actives have a fitted effect of over 45% in size. Also: potency is read from the fitted curve at half-maximal effect. In outline:
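In GeneBLAzer FXR-UAS-bla HEK 293T cells, compounds act for 16 h at 37 C. Cell viability is then scored in the reporter wells by CellTiter-Glo, 30 min at RT, luminescence.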

Experiment [6] in a line: qHTS assay to identify small molecule antagonists of the farnesoid-X-receptor (FXR) signaling pathway - cell viability counter screen (AID 743221; active = well fitted cell-killing curve with a large enough effect in the repeat runs, not every such curve was filed as active; also: nearly all actives have a fitted effect of over 50% in size; also: potency is read from the fitted curve at half-maximal effect). In outline: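 Cytotoxicity counter screen run in the FXR-bla reporter wells: HEK 293T cells exposed to compound with 50 uM (final) chenodeoxycholic acid for 16 h, 37 C, then viability measured by CellTiter-Glo luminescence after 30 min, room temperature.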

Experiment [7] deals with Vitamin D3 receptor (Homo sapiens) (UniProt P11473). Nature of the experiment: qHTS assay to identify small molecule agonists of the vitamin D receptor (VDR) signaling pathway (AID 743222; calls by dose curve). In outline:
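Agonist activity measured in VDR-bla reporter cells. Exposure 16 h, 37C, 5% CO2; detection by B/G FRET substrate, 2 h RT.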

The target is the same in experiment [8]. Nature of the experiment: qHTS assay to identify small molecule antagonists of the vitamin D receptor (VDR) signaling pathway (AID 743223; active = well fitted inhibition curve with a large enough effect in the signal ratio in the repeat runs, not every such curve was filed as active; the % refers to the signal ratio). The method in brief:
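Antagonist mode: compound added to VDR-bla cells alongside agonist 1alpha,25-dihydroxyvitamin D3 (3 nM final), incubation 16 h at 37C. Read-out is LiveBLAzer FRET fluorescence, 2 h at room temperature.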

Experiment [9] is described as follows: qHTS assay to identify small molecule agonists of the vitamin D receptor (VDR) signaling pathway - cell viability counter screen (AID 743224). Also: nearly all actives have a fitted effect of over 50% in size. Also: potency is read from the fitted curve at half-maximal effect. In outline:
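VDR-bla cell line, quantitative HTS format; 16 h compound incubation (37C, 5% CO2); ATP-based CellTiter-Glo luminescence measured in the reporter assay wells.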

For experiment [10], the target named is Bile acid receptor (Homo sapiens) (UniProt Q96RI1). Kind of experiment: qHTS assay to identify small molecule agonists of the farnesoid-X-receptor (FXR) signaling pathway (AID 743220; active = well fitted activation curve with a large enough effect in the signal ratio in the repeat runs, not every such curve was filed as active; the % refers to the signal ratio). The method in brief: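 Beta-lactamase reporter under UAS control in GeneBLAzer FXR HEK 293T cells (5000/well) measured with LiveBLAzer FRET substrate after 2 h at room temperature. Compound exposure lasted 16 h at 37C.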

Several values for one entry are separate records, joined by “and”; a condition that tells them apart may be missing. Identical values can stand only once. Inconclusive results are not listed. Some structures have more than one record in an assay (separate samples or runs), and their calls can disagree. Activity calls are given as the source filed them. Unless noted, calls follow the shape of the dose curve; as a rule, active = well fitted curve in the direction sought with a large enough effect in the repeat runs; inconclusive = weak or mixed curves; inactive = no such curve, though single readings can be large; an effect the other way counts as inactive or inconclusive.

Sequence of Bile acid receptor (Homo sapiens) (Q96RI1 whole entry, looked up): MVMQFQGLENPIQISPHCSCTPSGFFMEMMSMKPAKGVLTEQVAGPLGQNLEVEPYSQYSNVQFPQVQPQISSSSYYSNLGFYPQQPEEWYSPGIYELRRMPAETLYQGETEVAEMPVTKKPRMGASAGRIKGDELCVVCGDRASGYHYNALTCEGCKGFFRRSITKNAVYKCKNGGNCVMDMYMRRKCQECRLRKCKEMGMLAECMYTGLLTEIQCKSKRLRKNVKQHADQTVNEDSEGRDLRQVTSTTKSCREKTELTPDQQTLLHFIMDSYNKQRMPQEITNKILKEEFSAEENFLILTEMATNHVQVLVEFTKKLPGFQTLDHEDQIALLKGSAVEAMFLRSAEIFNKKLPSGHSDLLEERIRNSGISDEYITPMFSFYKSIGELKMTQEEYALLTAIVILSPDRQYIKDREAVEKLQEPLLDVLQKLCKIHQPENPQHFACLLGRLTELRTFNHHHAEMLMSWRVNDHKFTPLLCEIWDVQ
Sequence of Vitamin D3 receptor (Homo sapiens) (P11473 whole entry, looked up): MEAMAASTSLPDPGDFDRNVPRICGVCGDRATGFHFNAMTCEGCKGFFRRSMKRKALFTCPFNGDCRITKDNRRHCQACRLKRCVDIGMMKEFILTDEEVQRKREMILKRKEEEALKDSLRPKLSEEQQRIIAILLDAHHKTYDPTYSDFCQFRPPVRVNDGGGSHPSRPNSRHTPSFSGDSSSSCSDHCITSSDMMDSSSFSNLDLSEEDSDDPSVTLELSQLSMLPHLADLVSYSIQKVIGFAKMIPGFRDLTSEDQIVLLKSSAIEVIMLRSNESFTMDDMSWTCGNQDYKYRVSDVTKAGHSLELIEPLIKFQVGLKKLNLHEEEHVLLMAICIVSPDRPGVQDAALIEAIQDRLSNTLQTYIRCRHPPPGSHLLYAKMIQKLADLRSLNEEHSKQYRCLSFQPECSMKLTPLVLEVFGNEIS
Sequence of Peroxisome proliferator-activated receptor delta (Homo sapiens) (Q03181 whole entry, looked up): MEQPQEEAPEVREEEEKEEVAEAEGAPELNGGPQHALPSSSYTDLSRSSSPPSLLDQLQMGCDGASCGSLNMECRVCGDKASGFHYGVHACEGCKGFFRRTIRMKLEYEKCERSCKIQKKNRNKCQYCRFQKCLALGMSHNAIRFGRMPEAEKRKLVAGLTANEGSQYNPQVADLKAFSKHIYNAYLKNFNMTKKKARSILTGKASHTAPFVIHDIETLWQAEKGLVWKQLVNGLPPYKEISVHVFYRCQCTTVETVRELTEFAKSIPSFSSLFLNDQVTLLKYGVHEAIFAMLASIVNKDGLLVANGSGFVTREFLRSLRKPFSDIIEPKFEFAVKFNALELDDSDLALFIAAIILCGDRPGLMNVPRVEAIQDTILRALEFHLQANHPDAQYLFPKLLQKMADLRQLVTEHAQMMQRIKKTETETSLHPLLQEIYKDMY

With `C=C(C)C(=O)OCC1CO1` (stereo not given), the Potency entry in experiment [1], in [2], in [3], in [4], in experiment [5] and in experiment [6] was “inactive” in each case. In addition, the Potency entry in [9] was “inactive”. Further, the compound was classed as inactive in [7] and in experiment [8].
For the compound `N#CC(Br)Br`, the Potency entry in experiment [1], in experiment [2], in experiment [3], in [4], in experiment [5] and in experiment [6] was “inactive” each time. The Potency result in experiment [9] is “inactive”. Further, the compound was classed as inactive in experiment [10].
`CC(C)N(C(=O)SCC(Cl)=C(Cl)Cl)C(C)C`: the Potency entry in experiment [1], in experiment [2], in experiment [3], in [4], in experiment [5] and in [6] was “inactive” each time. Besides, the compound was called inactive in [7] and in experiment [8].
In the case of `O=[N+]([O-])c1c(Cl)c(Cl)c(Cl)c(Cl)c1Cl`, the Potency result in [1], in [2], in [3], in [5], in experiment [6] and in [9] was “inactive” throughout. Further, the compound was classed as inactive in experiment [7] and in [8].
`C#C[C@]1(O)CC[C@H]2[C@@H]3CCC4=CC(=O)CC[C@]4(C)[C@H]3CC[C@@]21C`: the Potency result in experiment [1], in experiment [2], in experiment [3], in experiment [4], in experiment [5] and in experiment [6] was “inactive” each time. Further, in experiment [9], the Potency result was “inactive”.
`NCc1cccnc1`: the Potency result in experiment [1], in experiment [2], in experiment [3], in [4], in [5] and in [6] was “inactive” in each case. Moreover, the Potency result in experiment [9] is “inactive”. In addition, the outcome in experiment [7] and in experiment [8] was inactive.
Regarding `NNC(N)=S`, the Potency entry in experiment [1], in experiment [4], in experiment [5] and in experiment [6] was “inactive” each time. Besides, the Potency in [2] was 8.07 µM (active) and inactive; in experiment [3], 43.6 µM (active); in [9], 32.1 µM (active). Besides, the outcome in [7] and in [8] was inactive.
As for `CCC(CC)Nc1c([N+](=O)[O-])cc(C)c(C)c1[N+](=O)[O-]`, the Potency result in [1], in experiment [2], in experiment [3], in [4], in experiment [5] and in experiment [6] was “inactive” throughout. For the same compound, the Potency entry in [9] was “inactive”. For the same compound, the compound was classed as inactive in [10], in experiment [7] and in experiment [8].
Regarding `Nc1c(Cl)cc([N+](=O)[O-])cc1Cl`, the Potency entry in experiment [1], in experiment [3], in experiment [4] and in [9] was “inactive” in each case. For the same compound, the Potency entry in experiment [2] is “inactive and 4.36 µM (active)”; in [5], 2.75 µM (active); in experiment [6], “inactive and 4.36 µM (active)”. In addition, the compound was classed as inactive in [10], in experiment [7] and in experiment [8].
Regarding `Nc1ccc(Cl)c(Cl)c1`, the Potency result in [1], in [2], in [3], in experiment [5], in experiment [6] and in experiment [9] was “inactive” throughout. Moreover, the result in [7] and in experiment [8] was inactive.
As to `N[C@@H](Cc1ccc(N(CCCl)CCCl)cc1)C(=O)O`, the Potency result in experiment [1], in experiment [2], in experiment [3], in experiment [4], in [5] and in experiment [6] was “inactive” in each case. In experiment [9], the Potency entry was “inactive”.
Take `CN(C)C(=O)Nc1ccc(Cl)cc1`: the Potency result in experiment [1], in experiment [2], in experiment [3], in [4], in [5] and in experiment [6] was “inactive” each time. Further, in experiment [9], the Potency result was “inactive”. The result in [10], in experiment [7] and in experiment [8] was inactive.
`CCCCCCCCOC(=O)c1ccccc1C(=O)OCCCCCCCC`: the Potency entry in experiment [1], in experiment [2], in [3], in experiment [4], in [5] and in experiment [6] was “inactive” throughout. In addition, in [9], the Potency result was “inactive”. The result in experiment [7] and in experiment [8] was inactive.
Take `NC(=S)Nc1ccccc1`: the Potency entry in experiment [1], in experiment [2], in experiment [3], in [4], in experiment [5] and in experiment [6] was “inactive” in each case. For the same compound, the Potency entry in experiment [9] was “inactive”. Also, the result in [10], in experiment [7] and in experiment [8] was inactive.
As for `CCc1cccc(CC)c1N(COC)C(=O)CCl`, the Potency entry in experiment [1], in experiment [2], in [4], in experiment [5], in [6] and in experiment [9] was “inactive” throughout. The outcome in [10], in experiment [7] and in experiment [8] was inactive.
For `Cc1ccc(OP(=O)(Oc2ccc(C)cc2)Oc2ccc(C)cc2)cc1`, the Potency entry in experiment [1], in experiment [2], in [3], in experiment [5], in [6] and in experiment [9] was “inactive” in each case. In addition, the call in experiment [7] and in experiment [8] was inactive.
`Cc1ccc2c(c1N)C(=O)c1ccccc1C2=O`: the Potency result in experiment [1], in experiment [2], in [3], in experiment [5], in experiment [6] and in experiment [9] was “inactive” in each case.
Regarding `CC(C)NC(C)C`, the Potency result in experiment [1], in experiment [2], in [3], in [5], in experiment [6] and in [9] was “inactive” each time. Moreover, the result in experiment [7] and in experiment [8] was inactive.
Take `O=C(NC(=O)c1c(F)cccc1F)Nc1ccc(Cl)cc1`: the Potency result in [1], in experiment [2], in [4], in [5], in experiment [6] and in [9] was “inactive” each time. Besides, the call in experiment [10], in experiment [7] and in [8] was inactive.
Take `CCOC(=O)C(C)OC(=O)c1cc(Oc2ccc(C(F)(F)F)cc2Cl)ccc1[N+](=O)[O-]` (stereo not given): the Potency result in experiment [1], in experiment [2], in [3], in experiment [6] and in experiment [9] was “inactive” each time.
With `O=C(O)CC[N+](=O)[O-]`, the Potency result in [1], in experiment [2], in experiment [3], in experiment [5], in [6] and in experiment [9] was “inactive” in each case. In addition, the call in [8] was inactive.
As for `CC(C)c1ccc(CO)cc1`, the Potency result in experiment [1], in [2], in experiment [4], in experiment [5], in [6] and in experiment [9] was “inactive” throughout. For the same compound, the compound was called inactive in experiment [7] and in [8].
Regarding `Clc1nc(Cl)nc(Cl)n1`, the Potency entry in experiment [1], in [2], in experiment [3], in [5], in experiment [6] and in [9] was “inactive” each time. The compound was classed as inactive in experiment [7] and in experiment [8].
`CCN(CC)C(=O)/C(Cl)=C(\C)OP(=O)(OC)OC`: the Potency result in experiment [1], in [2], in experiment [3], in experiment [5], in [6] and in experiment [9] was “inactive” throughout. Also, the outcome in experiment [7] and in experiment [8] was inactive.
For `CC(C)(C)c1ccccc1O`, the Potency result in experiment [1], in [2], in [3], in [5], in experiment [6] and in experiment [9] was “inactive” in each case. In experiment [7], the outcome was inactive.
